# Bioassay records from PubChem BioAssay.
# An excerpt weighted towards active compounds, which were near 3.1% of everything screened.
# PLK1 PBD block: PLK1 (human) polo-box domain binding inhibition | 2.8% of 360,000 active | Potency, µM, hits mostly inhibitors | Plk1 PBD binding of FITC phosphopeptide, fluorescence polarization | P53350; further: series mostly up to about 57 µM; nearly all actives have a fitted effect of over 65% in size
# Target sequence (P53350 whole entry, looked up, the tested form may be a part): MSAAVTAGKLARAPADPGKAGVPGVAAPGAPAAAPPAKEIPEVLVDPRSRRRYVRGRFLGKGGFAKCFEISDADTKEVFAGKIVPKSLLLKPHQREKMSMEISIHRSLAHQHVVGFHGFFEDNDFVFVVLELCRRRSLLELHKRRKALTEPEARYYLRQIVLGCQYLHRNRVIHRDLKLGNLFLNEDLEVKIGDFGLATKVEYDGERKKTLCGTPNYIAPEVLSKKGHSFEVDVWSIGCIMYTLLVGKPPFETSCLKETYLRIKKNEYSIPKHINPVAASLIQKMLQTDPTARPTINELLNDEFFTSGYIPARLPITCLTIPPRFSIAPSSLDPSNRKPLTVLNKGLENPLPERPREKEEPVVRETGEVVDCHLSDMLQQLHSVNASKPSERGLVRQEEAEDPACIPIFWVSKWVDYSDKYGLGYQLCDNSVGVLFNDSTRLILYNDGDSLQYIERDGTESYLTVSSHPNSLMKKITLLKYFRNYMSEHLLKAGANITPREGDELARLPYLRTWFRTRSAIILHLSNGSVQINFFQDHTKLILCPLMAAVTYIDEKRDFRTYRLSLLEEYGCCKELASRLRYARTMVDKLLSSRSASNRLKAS
# Vif-APOBEC3G blk: Vif-A3G binding inhibition; HeLa A3G-eYFP + Vif (tagged APOBEC3G with the HIV-1 protein that degrades it), YFP fluorescence, overnight; Potency, µM (series often up to 46.1 µM), usual class: inhibitors; 0.076% of 410,000 active; further: nearly all actives have a fitted effect of over 60% in size
#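 Read-out is eYFP fluorescence (Ex 488/Em 500-530) from Vif-expressing HeLa A3G-eYFP cells; more signal means A3G escaped Vif-mediated degradation. Cells plated overnight, compound pinned in, incubated overnight at 37 deg C.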
# Vif-APOBEC3F blk: blocks the Vif interaction with APOBEC3F | HeLa A3F-eYFP + Vif (tagged APOBEC3F with the HIV-1 protein that degrades it), YFP fluorescence increase | 0.2% of 390,000 active | Potency, µM (highest dose often 46.1 µM); further: nearly all actives have a fitted effect of over 65% in size
#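 HeLa cells stably expressing A3F-eYFP plus Vif, plated and incubated overnight at 37 deg C, then exposed to compounds overnight at 37 deg C. Blocked degradation read as raised yellow fluorescence (Ex 488/Em 500-530).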
# VDR inhibitor: inhibitors of human vitamin D receptor; P11473; VDR-SRC2-3 peptide fluorescence polarization, 2 h; Potency, µM, hits mostly inhibitors; 0.93% of 400,000 active
#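 Fluorescence polarization assay of small-molecule disruption of VDR binding to coregulator peptide SRC2-3. Compounds and controls pin-transferred, then read after 2 h incubation at ambient room temperature.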
# TSHR antagonist: blocks TSH signaling through the human TSH receptor; TSHR-expressing cells, TSH-stimulated cAMP HTRF, 2 h; stronger effect = lower value; activity change, negative = inhibition, % at 11.5 µM; 0.2% of 330,000 active;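 active means activity change below a set negative limit, meaning inhibition stronger than a set level, cut at about -70% in these data; inconclusive means activity change between two set negative limits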
#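 Cell-based HTRF cAMP assay; TSHR cells + compound, TSH EC80 (4nM final), 2 h, 37 deg C. Lysis with anti-cAMP cryptate and cAMP-d2, 30 min RT, read 665/620 nm.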
# A number is an active result; n = inactive; u = inconclusive; x = not tested or not shown. Unless noted, the call rests on the fitted dose curve; in most records, active means well fitted curve in the direction sought with a large enough effect; inconclusive means small, poorly fitted or top-dose-only effect, or another doubt; inactive means no such curve, though single readings can be large; an effect the other way counts as inactive or inconclusive.
SMILES,PLK1 PBD block,Vif-APOBEC3G blk,Vif-APOBEC3F blk,VDR inhibitor,TSHR antagonist
CCN1CCN(C(=O)Cn2ncc3c([nH]c4ccccc43)c2=O)CC1,n,n,n,n,n
COCOc1ccc(/C=C/C(=O)c2c(OCOC)cc(OCOC)c(CC=C(C)C)c2O)cc1OCOC,n,n,n,n,x
Cc1ccc(S(=O)(=O)/N=C2/NC(=O)/C(=C/c3ccccc3)S2)cc1,u,n,n,u,n
CC1Cc2cc(S(=O)(=O)NCCC(=O)NCc3ccc(F)cc3)ccc2N1C(=O)C1CC1 (stereo not given),n,n,n,n,n
Cc1ccc(S(=O)(=O)N(Cc2cc3ccccc3[nH]c2=O)c2cccc(C)c2)cc1,30µM,n,n,n,n
CN1CCc2c(sc3c2C(=O)NC(c2ccccc2)N3)C1 (stereo not given),n,n,u,70.8µM,n
C[C@H]1/C=C\CC(=O)NCc2cccc(c2)CNC(=O)N[C@H]1c1ccccc1,x,x,x,n,x
COc1ccc2nc(C)cc(Sc3nc4ccccc4s3)c2c1,23.8µM,n,n,u,n
N#Cc1nccnc1S(=O)(=O)c1cccs1,27µM,n,n,35µM,-87
Cc1ccc2cc(CN(Cc3cccs3)C(=O)c3ccco3)c3nnnn3c2c1C,x,x,x,x,n
O=C(C[N+]12CN3CN(CN(C3)C1)C2)c1ccc(Br)cc1,x,n,x,x,x
OC[C@@H]1O[C@H](OC2[C@@H](O)[C@@H](O)[C@@H](O)O[C@@H]2CO)[C@H](O)[C@@H](O)[C@@H]1OC1O[C@H](CO)[C@@H](O)[C@H](O)[C@@H]1O (stereo not given in full),x,x,x,n,x
O=C(CCS(=O)(=O)c1ccc(F)cc1)Nc1nc(-c2ccccn2)cs1,n,n,n,n,-110
S=C(NCCCN1CCOCC1)Nc1ccc(-c2nc3ccccc3[nH]2)cc1,24µM,n,n,n,n
COCCn1c(=O)c(-c2ccc(Cl)cc2)nc2cnc(OC)nc21,x,x,x,n,x
CC(=O)N/C(=C/c1ccccc1)c1sc2ccccc2[n+]1CCCCI,x,n,x,x,x
O=C(NN=C1CCCCCC1)c1cc(-c2ccccc2)nc2ccccc12,3µM,n,n,n,n
O=S(=O)(c1ccc(Cl)cc1)N1CCN(c2nc(-c3cccc(Br)c3)nc3ccccc23)CC1,x,n,x,n,x
Cc1[nH]nc2c1C(c1ccc(-c3ccccc3C#N)o1)C(C#N)=C(N)O2 (stereo not given),30µM,n,n,n,n
COc1ccc(-c2cn(-c3ccccc3)c(=S)[nH]2)cc1OC,21µM,n,n,n,n
COC(=O)C1=C(C(=O)OC)C(c2cc(Cl)ccc2O)c2sc(=O)[nH]c2S1 (stereo not given),9.5µM,n,n,u,n
O=C(/C=C/c1ccc(OC2CSC2)cc1)c1ccccc1,27µM,n,x,u,n
CCOc1ccc(NC(=O)c2ccccc2SC)cc1,18.9µM,n,n,u,n
COc1ccc(-c2nc3cncnc3n(-c3ccccc3)c2=O)cc1,x,x,x,n,x
CCOC(=O)C1Nc2ccc(C(=O)O)cc2C2C=CCC12 (stereo not given),3µM,n,n,16µM,n
SMILES,PLK1 PBD block,Vif-APOBEC3G blk,Vif-APOBEC3F blk,VDR inhibitor,TSHR antagonist
CCc1ccc(/C=C2/SC(=S)N(CCCC(=O)Nc3ccccc3C(=O)O)C2=O)cc1,24µM,n,n,u,n
Cc1ccccc1C(=O)N1CC(=O)Nc2ccc(Cl)cc2C1c1ccccc1 (stereo not given),x,n,n,n,x
CC(C)(C)c1ccc(S(=O)(=O)NCC(=O)Nc2sc3c(c2C(N)=O)CCCC3)cc1,26.7µM,n,n,n,n
COC(=O)c1sccc1NC(=S)Nc1cc(C)cc(C)c1,n,n,25µM,n,n
CCCN1CNc2c(c(=O)[nH]c(=S)n2CCc2cc(Cl)cc(Cl)c2)C1,x,x,x,n,x
O=C(Cn1nc(-c2ccco2)ccc1=O)Nc1ccc(Br)cc1,21µM,n,n,u,n
Cc1ccc(-c2nc3sc(C#N)c(N)n3c(=O)c2C#N)cc1,n,n,6.3µM,n,n
CCOC(=O)c1cnc2c(OC)cccc2c1N1CCN(c2ccc(OC)cc2)CC1,24µM,n,n,n,n
CCCn1c(=N)n(CC(=O)c2ccc([N+](=O)[O-])cc2)c2ccccc21,n,n,u,n,n
CC(=O)Oc1c(C)cc(O)c2ccccc12,x,x,x,x,n
C=C(C(=O)C(C)(C)O)C(O)c1ccc([N+](=O)[O-])cc1 (stereo not given),x,x,x,n,x
CCN1C(=O)/C(=C\C=C2/C=CC=CN2CC)SC1=S,n,n,u,u,n
O=C(CCc1c[nH]c2ccccc12)N1CCN(c2ccc(O)cc2)CC1,26.7µM,n,n,n,n
CCN1CCN(C(=S)c2ccc(Cl)c(Cl)c2)CC1,11µM,n,n,u,n
